About 14,000 (4.5%) of roughly 310,000 compounds showed an effect of 50% or more. The effect is printed as a negative number. For the sample, strong results were picked, then their nearest neighbours and some compounds at random.
target: human ether-à-go-go-related gene (hERG) potassium channel (human, UniProt Q12809); assay: primary screen, population patch clamp on CHO cells stably expressing hERG; higher = less effect of the substance
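Note: peak tail current of the secondary pulse compared with the same well before compound.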

Chain of human ether-à-go-go-related gene (hERG) potassium channel (Q12809 whole entry, looked up): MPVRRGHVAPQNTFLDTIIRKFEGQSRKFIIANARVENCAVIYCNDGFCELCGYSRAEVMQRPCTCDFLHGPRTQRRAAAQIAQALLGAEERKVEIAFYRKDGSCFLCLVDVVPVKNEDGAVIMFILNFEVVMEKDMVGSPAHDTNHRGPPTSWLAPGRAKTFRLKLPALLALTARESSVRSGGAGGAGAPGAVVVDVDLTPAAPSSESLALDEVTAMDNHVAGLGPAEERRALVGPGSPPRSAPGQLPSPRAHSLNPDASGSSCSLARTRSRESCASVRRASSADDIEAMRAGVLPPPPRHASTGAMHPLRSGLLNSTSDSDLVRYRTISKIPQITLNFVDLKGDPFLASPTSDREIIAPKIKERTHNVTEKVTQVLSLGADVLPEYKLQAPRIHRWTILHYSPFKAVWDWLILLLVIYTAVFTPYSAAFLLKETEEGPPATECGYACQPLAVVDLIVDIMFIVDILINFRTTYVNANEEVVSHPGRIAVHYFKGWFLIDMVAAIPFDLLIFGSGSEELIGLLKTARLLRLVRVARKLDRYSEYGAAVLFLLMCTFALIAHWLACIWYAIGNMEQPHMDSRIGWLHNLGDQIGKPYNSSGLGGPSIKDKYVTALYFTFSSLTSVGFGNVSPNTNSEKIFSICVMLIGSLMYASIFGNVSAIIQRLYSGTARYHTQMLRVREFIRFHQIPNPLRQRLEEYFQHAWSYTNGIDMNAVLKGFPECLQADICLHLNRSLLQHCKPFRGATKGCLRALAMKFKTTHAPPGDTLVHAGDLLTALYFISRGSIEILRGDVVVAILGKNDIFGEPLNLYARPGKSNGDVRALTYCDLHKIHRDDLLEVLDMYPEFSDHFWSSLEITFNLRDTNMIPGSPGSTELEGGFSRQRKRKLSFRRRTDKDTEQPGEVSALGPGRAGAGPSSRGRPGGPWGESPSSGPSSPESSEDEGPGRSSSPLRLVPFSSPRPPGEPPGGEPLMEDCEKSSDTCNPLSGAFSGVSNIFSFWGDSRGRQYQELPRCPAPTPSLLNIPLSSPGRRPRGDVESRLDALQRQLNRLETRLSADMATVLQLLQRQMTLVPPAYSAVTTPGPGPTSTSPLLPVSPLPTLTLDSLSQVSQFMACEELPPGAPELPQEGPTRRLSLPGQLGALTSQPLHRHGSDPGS

| SMILES | hERG current change (%, negative = inhibition) at 10uM [%] |
| --- | --- |
| COc1ccc(CC(=O)NCC2CCCN(Cc3cccc(C(F)(F)F)c3)C2)cc1 (centres unmarked) | -28 |
| CCn1cc(CN2CCC(n3nccc3NC(=O)CCOc3ccccc3)CC2)c(C)n1 | 7.84 |
| O=S(=O)(NNC(=S)NCC1CCCO1)c1cc(Cl)ccc1Cl (centres unmarked) | 9.42 |
| O=C(O)CCCC(=O)Nc1ccc(N=Nc2ccccc2)cc1 | 14.5 |
| COc1ccc(-n2cc(-c3ccccc3)c3c(NCCOCCO)ncnc32)cc1 | -42.9 |
| CCCCCC(=O)N/N=C/c1ccc([N+](=O)[O-])o1 | -26.2 |
| CSc1ccccc1NC(=O)COc1ccc(Cl)cc1Cl | -0.82 |
| CC(C)CCN1CCN(Cc2ccc(C(F)(F)F)cc2)CC1CCO (centres unmarked) | -58.1 |
| CCOCCc1nnc(NC(=O)c2cccc(F)c2)s1 | 0.0842 |
| N[C@@]12CCc3nonc3[C@]1(O)CC(c1ccccc1)=[N+]2[O-] | -0.645 |
| COc1ccc(/C=C/C(=O)Nc2ccccc2)cc1S(=O)(=O)N1CCOCC1 | -52.2 |
| COc1cccc(CC(=O)OCC(=O)N2CCN(c3ccc(F)cc3)CC2)c1 | -60.6 |
| Cc1ccc(NC(=O)CCNC(=O)c2ccc(Cl)cc2)cc1F | 9.19 |
| CN(Cc1ccccc1)C(=O)c1c[nH]c2ccc(S(=O)(=O)N3CCOCC3)cc2c1=O | 3.03 |
| COc1cccc(NC(=O)N(CCCN2CCOCC2)C(C)c2cc3ccccc3o2)c1 (centres unmarked) | -62.5 |
| CCc1ccc(NC(=O)C[n+]2cc(-c3ccc(C)cc3)n3c2CCC3)cc1.[Cl-] | -63.1 |
| O=C(NCc1ccc2c(c1)OCO2)c1cc(-c2ccccn2)nc2ccccc12 | 4.41 |
| CN(C(=O)CN1CCN(c2ccc([N+](=O)[O-])cn2)CC1)c1ccccc1 | -49.1 |
| CCCCn1c(SCC(=O)NC(C)CC)nc2ccc(N3CCOCC3)cc2c1=O (centres unmarked) | -12.8 |
| Cc1ccc(C)c(N2CCN(S(=O)(=O)c3csc(C(N)=O)c3)CC2)c1 | -8.27 |
| CSc1nnc2c3ccccc3n(CCc3ccccc3)c2n1 | -12.1 |
| COC(=O)c1c(C)[nH]c(C=O)c1-c1ccccc1 | 10.3 |
| O=C(NCCCn1ccnc1)C(Cc1ccccc1)N1C(=O)c2ccccc2C1=O (centres unmarked) | -34.5 |
| C/C(=N\O)c1c(O)cc(-c2ccccc2)n(-c2ccccc2)c1=O | 8.56 |
| O=C(Nc1nc(-c2ccc(F)cc2)cs1)C1CCN(C(=O)c2ccc(F)cc2)CC1 | -54.7 |
| COc1ccc(OC)c(S(=O)(=O)N(C)CC(=O)Nc2ccccc2OC)c1 | -20.2 |

From paper PMC4336329 (PLoS ONE, 2015)
